Assay outcomes (PubChem)
NCOA2 inhibitor = human SRC2 (NCOA2) inhibition | AID 651957 | inhibition, % at 9 µM | hit rate 0.17% among 370,000 | Q15596 | HEK293 GAL4-SRC2 luciferase reporter, luminescence;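 active = inhibition above the mean inhibition of all tested compounds plus 3 SD, set per campaign, cut at about 52% in these data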
Target sequence (Q15596 whole entry, looked up, the tested form may be a part): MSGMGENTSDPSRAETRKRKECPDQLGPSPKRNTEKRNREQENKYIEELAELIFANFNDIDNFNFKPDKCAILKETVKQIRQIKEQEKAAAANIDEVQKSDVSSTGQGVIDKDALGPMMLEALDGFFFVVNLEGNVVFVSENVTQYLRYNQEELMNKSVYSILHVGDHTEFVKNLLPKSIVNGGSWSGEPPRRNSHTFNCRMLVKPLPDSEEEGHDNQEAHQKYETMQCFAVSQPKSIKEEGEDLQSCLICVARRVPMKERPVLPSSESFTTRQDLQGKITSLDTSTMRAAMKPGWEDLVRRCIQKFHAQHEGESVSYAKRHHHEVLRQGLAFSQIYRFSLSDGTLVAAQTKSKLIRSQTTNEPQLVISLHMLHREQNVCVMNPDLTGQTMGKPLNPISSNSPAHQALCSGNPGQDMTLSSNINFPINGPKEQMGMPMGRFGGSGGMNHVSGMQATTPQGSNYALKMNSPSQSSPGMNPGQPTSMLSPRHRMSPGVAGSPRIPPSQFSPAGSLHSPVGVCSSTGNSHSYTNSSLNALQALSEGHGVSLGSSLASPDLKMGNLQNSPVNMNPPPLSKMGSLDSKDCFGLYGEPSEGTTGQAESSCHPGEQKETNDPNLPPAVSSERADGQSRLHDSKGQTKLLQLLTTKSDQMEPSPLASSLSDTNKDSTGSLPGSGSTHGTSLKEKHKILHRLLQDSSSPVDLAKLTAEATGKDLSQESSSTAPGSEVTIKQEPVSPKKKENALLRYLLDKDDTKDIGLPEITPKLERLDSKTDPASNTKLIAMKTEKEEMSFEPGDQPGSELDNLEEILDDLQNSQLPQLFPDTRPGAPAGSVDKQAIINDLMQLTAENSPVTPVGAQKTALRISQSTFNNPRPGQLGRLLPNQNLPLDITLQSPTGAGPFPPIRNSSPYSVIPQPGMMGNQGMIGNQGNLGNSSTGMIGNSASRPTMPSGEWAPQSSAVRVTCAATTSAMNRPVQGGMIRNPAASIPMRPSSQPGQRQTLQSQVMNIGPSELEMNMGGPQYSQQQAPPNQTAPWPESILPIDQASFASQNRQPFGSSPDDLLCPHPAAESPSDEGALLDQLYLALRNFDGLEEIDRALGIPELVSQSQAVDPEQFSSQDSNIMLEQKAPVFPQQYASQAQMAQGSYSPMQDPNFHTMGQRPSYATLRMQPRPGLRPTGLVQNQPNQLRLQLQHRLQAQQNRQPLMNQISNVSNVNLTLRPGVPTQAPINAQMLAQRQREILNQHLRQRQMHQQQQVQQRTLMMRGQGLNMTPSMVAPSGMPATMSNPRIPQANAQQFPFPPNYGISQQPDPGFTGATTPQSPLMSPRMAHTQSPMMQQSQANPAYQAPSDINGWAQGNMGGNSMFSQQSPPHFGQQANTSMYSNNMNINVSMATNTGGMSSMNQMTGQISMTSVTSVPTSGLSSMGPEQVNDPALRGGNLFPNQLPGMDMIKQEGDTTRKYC
NCOA1 inh = inhibits human SRC1 coactivator. HEK293 GAL4-SRC1 luciferase reporter, luminescence. inhibition, % at 3.6 µM. hit rate 0.12% among 360,000;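 active = inhibition above the campaign mean plus 3 SD, with each screening campaign given its own cutoff, cut at about 60% in these data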
NR5A2 inv ag = suppresses constitutive activity of human LRH-1; O00482; HEK293T StAR-luciferase reporter, LRH-1 transfected, 24 h; inhibition, % at 3.6 µM; hit rate 0.13% among 360,000; AID 602396;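 active = inhibition above the mean inhibition of all tested compounds plus 3 SD, cut at about 73% in these data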
Gli-Sufu antag = blocks Gli-Sufu signaling in a luciferase reporter. Sufu-KO-LIGHT fibroblasts, Gli luciferase reporter luminescence. inhibition, % at 5 µM. hit rate 0.74% among 340,000. AID 588413;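 active = inhibition above about 55%, limit read from the data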
NR2F2 inh = NR2F2 (human) inhibition, primary screen; P24468; HEK293T NGFI-A luciferase reporter, luminescence; inhibition, % at 8.6 µM; hit rate 0.7% among 370,000; AID 686940;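 active = inhibition above a per-plate cutoff, mean inhibition of test wells between control levels plus 3 SD, cut at about 38% in these data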;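 also: cells cotransfected with COUP-TFII expression vector driving the NGFI-A reporter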
NCOA3 inh = human NCOA3 inhibition | Q9Y6Q9 | HEK293 GAL4-SRC3 luciferase reporter, luminescence | inhibition, % at 3.6 µM | hit rate 0.17% among 360,000 | AID 588352;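 active = inhibition above a per-campaign cutoff, the mean of all compounds plus 3 SD, cut at about 60% in these data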;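 also: higher means less SRC3-driven luciferase light from the GAL4 reporter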
Gli antag conf = Gli-SUFU antagonism confirmation, single concentration; shares compounds with Gli-Sufu antag; Sufu-KO-LIGHT cells, Gli luciferase reporter, luminescence; inhibition, % at 5 µM; hit rate 40% among 2,500; AID 602428;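 active = mean inhibition at 5 µM reaching about 45%, limit read from the data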
SufuKO cytotox = cytotoxicity counter-screen for Gli-SUFU antagonists; cytotoxicity, % at 5 µM; shares compounds with Gli-Sufu antag; hit rate 32% among 2,500; Sufu-KO-LIGHT cells cytotoxicity, ATP luminescence;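 active = mean cytotoxicity at 5 µM above about 25%, limit read from the data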;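 also: cells exposed to compound overnight for roughly 16 to 18 hours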
Wnt3a counter = Wnt3a reporter inhibition counter-screen; shares compounds with Gli-Sufu antag; inhibition, % at 6.25 µM; hit rate 20% among 2,500; AID 651995; Wnt-LIGHT cells, Wnt3a-driven luciferase reporter, luminescence;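 active = mean inhibition above about 25%, limit read from the data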
A number is an active result; – = inactive; · = not tested or not shown. This is a sample that favours compounds with a hit; in the whole collection about 1.3% have one here.

SMILES | NCOA2 inhibitor | NCOA1 inh | NR5A2 inv ag | Gli-Sufu antag | NR2F2 inh | NCOA3 inh | Gli antag conf | SufuKO cytotox | Wnt3a counter
Cc1cc(Nc2ccc([N+](=O)[O-])cc2)c2ccccc2n1 | – | – | – | 56 | – | – | – | – | –
CC(C)=CCC/C(C)=C/CNC(=O)C[C@H]1C[C@H](C(=O)N2CCOCC2)[C@@]2(C)c3[nH]c4cc(CCC(=O)N(C)C)ccc4c3CCN2C1=O | – | – | – | 58.0 | – | – | 66.1 | – | –
CCCCOc1ccccc1NC(=O)c1scc2c1OCCO2 | – | – | – | 55.9 | – | – | – | – | –
O=C(N[C@H](C(=O)N1CCC[C@H]1C(=O)NC1CCCC1)C1CCCCC1)c1ccc(Cl)c(Cl)c1 | – | · | · | · | – | · | · | · | ·
O=C1c2cccc([N+](=O)[O-])c2C(=O)N1c1c[nH]c(=O)[nH]c1=O | – | – | – | – | – | – | · | · | ·
COc1ccc(-n2cc(-c3ccccc3)[n+]3c2CCCCC3)cc1 | – | – | – | 85.2 | – | – | 87.2 | 28.2 | 37.1
O=C(NC1CCCCC1)C1CCCN(S(=O)(=O)c2ccc(F)cc2)C1 (centres undefined) | – | – | – | – | – | – | · | · | ·
CCOC(=O)C(=CNc1cc(Cl)c(-c2ccco2)c(Cl)c1)C(=O)OCC | – | – | – | 60 | – | – | – | – | –
COc1cc(OC)c(/C=N/NC(=O)COc2cccc3cccnc23)c(OC)c1 | – | – | – | 56 | – | – | – | – | –
CCCCCC[C@@H](CC)CN(C(=O)Oc1ccccc1)c1ccccc1 | – | · | · | · | – | · | · | · | ·
COc1cccc(/C=N/Nc2ncnc3c2ncn3Cc2ccccc2)c1O | – | – | 91.5 | – | – | 66.9 | 78.3 | 31.7 | 68.9
C[C@@H]1/C=C/CC(=O)N[C@H](c2ccccc2)[C@H](C)/C=C/CC(=O)N[C@@H]1c1ccccc1 | – | · | · | · | – | · | · | · | ·
O=C1C=C(c2ccc3cc[nH]c3c2)C[C@@H](c2ccc3c(c2)OCO3)C1 | · | – | – | 59 | · | – | – | – | –
O=C(O)c1cc2c(N3CCC(Cc4ccccc4)CC3)ncnc2s1 | – | – | – | – | – | – | · | · | ·
Cc1ccc(NC(=O)/C=C/c2ccc([N+](=O)[O-])s2)c(C)c1 | – | – | – | 72.3 | – | – | – | – | 89.7
Cc1cccc(NC(=O)NCCc2c[nH]c3ccccc23)c1 | – | – | – | 60 | – | – | – | – | –
O=C(Cc1ccccc1Cl)NCCN1C(=O)C2C3C=CC(C3)C2C1=O (centres undefined) | – | · | · | · | – | · | · | · | ·
Cc1nn(Cc2ccccc2)c(C)c1NC(=O)CCCn1nc([N+](=O)[O-])c(Cl)c1C | – | – | – | – | – | – | – | – | –
O=C(Nc1ccc(Oc2ccccc2)nc1)C1CCN(Cc2cccc(F)c2)CC1 | – | – | – | – | – | – | · | · | ·
CCO[C@@H]1OC(C(=O)N2CCOCC2)=C[C@H](C2CC2)[C@H]1CCCO | – | – | – | – | – | – | · | · | ·
Cc1ccc(-c2cn(-c3ccc(SC(F)F)cc3)c3[n+]2CCC3)cc1 | – | – | – | 76 | – | – | 80 | 39 | –
CCOC(=O)C(=CNc1ccc(-c2ccco2)c(Cl)c1)C(=O)OCC | – | – | – | – | – | – | · | · | ·
Cc1ccc(C)c(CN2C(=O)COc3ccc(C(=O)c4ccccc4C(=O)O)cc32)c1 | – | – | – | – | – | – | – | – | –
CCCCOc1ccc(C(=O)NCCCC(=O)N2CCCCC2)cc1 | – | – | – | 68 | – | – | – | – | –
CC(=O)Nc1ccc(C(=O)Nc2cccc(S(=O)(=O)N(C)c3ccccc3)c2)cc1 | – | – | – | – | – | – | · | · | ·
SMILES | NCOA2 inhibitor | NCOA1 inh | NR5A2 inv ag | Gli-Sufu antag | NR2F2 inh | NCOA3 inh | Gli antag conf | SufuKO cytotox | Wnt3a counter
CCN(CC(=O)NCc1ccc(Cl)cc1)C(=O)Cc1ccc(OC)cc1 | – | – | – | – | – | – | · | · | ·
O=C(Nc1ccc(C(F)(F)F)cc1)C1CCN(S(=O)(=O)c2ccc(N3CCCC3=O)cc2)CC1 | – | – | – | 77.1 | – | – | 79.0 | – | –
CCc1ccc(-n2cc(-c3ccc(F)cc3)[n+]3c2SCCC3)cc1 | – | – | – | 86 | – | – | 90 | 45 | 33
CCOC(=O)[C@]12CCCC=C1N(Cc1ccc(OC)cc1)C(=O)[C@@H]2CC(=O)NCc1ccc(OC)c(OC)c1 | – | · | · | · | – | · | · | · | ·
COCc1cc(=O)[nH]c(Nc2nc3ccc(C)cc3o2)n1 | – | – | – | – | – | – | 63 | 26 | –
O=[N+]([O-])c1ccc(N/N=C/c2sc(N3CCOCC3)nc2-c2ccccc2)c(S(=O)(=O)Nc2ccc(Cl)cc2)c1 | – | – | – | 90 | – | – | 90 | – | 72
CC(C)(C)c1ccc2c(c1)OC(C(=O)N/N=C\c1ccc[nH]1)CO2 (centres undefined) | – | – | – | 89.6 | – | – | 91.5 | – | –
COc1cc(NC(=O)CSc2nc(C)cc(C)n2)cc(OC)c1OC | – | – | – | – | – | – | – | – | –
COc1ccc(Cn2ccc3ccc(-c4ccc5ccn(C(=O)c6ccccc6OC)c5c4)cc32)cc1 | – | · | · | · | – | · | · | · | ·
COc1ccc(S[C@]2(C(=O)N3CCCC3)CC(=O)N(c3ccc4c(ccn4C)c3)[C@@H]2c2ccc(OC)cc2)cc1 | – | · | · | · | – | · | · | · | ·
CCN(CC)CCNC(=O)c1ccc(NC(=O)c2cccc(S(=O)(=O)N3CCCCCC3)c2)cc1 | – | – | – | – | – | – | – | – | –
O=C(N/N=C/c1ccccc1Cl)c1[nH]c2ccc(Br)cc2c1-c1ccccc1 | – | – | – | 68 | – | – | 58 | 61 | –
CCOc1ccc(NS(=O)(=O)c2cccc(C(=O)N3CCN(C/C=C/c4ccccc4)CC3)c2)cc1 | – | – | – | – | – | – | – | – | –
Cc1ccc(N2CC(c3nc4ccccc4[nH]3)CC2=O)c(C)c1 (centres undefined) | – | – | – | – | – | – | – | – | –
COCCC1CCCCN1C(=O)c1cc(COc2ccc(C)nc2)on1 (centres undefined) | – | – | – | – | – | – | · | · | ·
COc1ccc(-c2nc(CS(=O)(=O)CC(=O)NCCCN3CCN(C)CC3)c(C)o2)cc1 | – | – | – | – | – | – | – | – | –
COC(=O)[C@]12C[C@H](CC(=O)N3CCC(c4ccccc4)CC3)C(=O)N(Cc3cccc4ccccc34)C1=C[C@H](COCc1ccccc1)O[C@@H]2C | – | · | · | · | – | · | · | · | ·
COc1cccc(/C=C/c2ccncc2)c1OC | – | – | – | 56 | – | – | 46 | – | –
N#Cc1ccc(Sc2nc3ccccc3[nH]2)cc1C#N | – | – | – | 92 | – | – | – | – | –
COc1cc(-n2c(C)nc3cc(C(=O)N4CCCCC4)ccc32)cc(OC)c1OC | – | · | · | · | – | · | · | · | ·
COC(=O)[C@]1(C#N)CC(=O)N(C(C)C)[C@@H]1c1ccccc1 | – | · | · | · | – | · | · | · | ·
Cc1cc(-c2cccs2)c2c(n1)sc1c(=O)[nH]c(=O)[nH]c12 | – | – | – | 84 | – | – | – | 31 | –
